# Experiments:
# [1] = biological target: T1, Aspartate--tRNA(Asp/Asn) ligase (Mycobacterium tuberculosis (strain ATCC 25618 / H37Rv)) (UniProt P9WFW3); assay: Assay for Asp RNA synthetase-1 from Mycobacterium tuberculosis; type: functional; parameters: scale not given: direction of the effect not stated beside the values; details: 30 µM; also: in the data most compounds retested in dose-response had high values
# T1 sequence (whole entry): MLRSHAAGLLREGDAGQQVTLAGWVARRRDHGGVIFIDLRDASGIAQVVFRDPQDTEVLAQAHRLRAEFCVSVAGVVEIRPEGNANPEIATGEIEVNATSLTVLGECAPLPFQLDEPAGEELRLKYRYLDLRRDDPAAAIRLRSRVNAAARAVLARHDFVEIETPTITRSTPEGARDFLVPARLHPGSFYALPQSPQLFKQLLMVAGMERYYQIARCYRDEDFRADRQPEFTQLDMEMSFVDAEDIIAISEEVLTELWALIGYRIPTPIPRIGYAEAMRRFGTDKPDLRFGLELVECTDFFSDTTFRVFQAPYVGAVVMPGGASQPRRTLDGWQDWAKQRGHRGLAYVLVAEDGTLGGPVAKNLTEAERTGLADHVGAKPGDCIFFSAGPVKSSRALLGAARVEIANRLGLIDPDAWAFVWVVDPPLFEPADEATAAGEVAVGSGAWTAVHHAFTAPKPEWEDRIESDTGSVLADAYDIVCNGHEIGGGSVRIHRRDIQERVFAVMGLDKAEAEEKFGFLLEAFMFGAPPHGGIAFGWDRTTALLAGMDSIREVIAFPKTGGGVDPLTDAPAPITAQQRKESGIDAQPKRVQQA
# [2] = biological target: Shiga toxin 2 (Escherichia coli O157:H7) (UniProt P09385+P09386); assay: E. coli 0.157:H7 Shiga Toxin SOP - stx2 screening assay; type: functional; parameters: scale not given: direction of the effect not stated beside the values; details: 30 µM
SMILES,Percent Effect [1],Percent Effect [2]
COc1ccc(-c2nnc(SC(C)C(=O)NCC(C)C)[nH]2)c(OC)c1 (configuration not stated),7.67%,8.94%
CC(C)c1csc(C2CCCN(C(=O)Cn3ccccc3=O)C2)n1 (configuration not stated),-3.63%,-29.5%
O=C(CN1CCCC(Cn2cncn2)C1)NCCOc1ccccc1 (configuration not stated),-2.48%,-0.612%
CCNC(=O)N(C)Cc1ccc(SC)c(OC)c1,4.58%,0.0534%
Cc1ncsc1C(=O)NC1CCN(CCC(N)=O)CC1,-2.4%,13.9%
O=C(CC1CCCC1)N1C[C@@H]2CCN(c3cccnc3)C[C@@H]2C1,2%,-5.1%
CC(C)(C)C(=O)NCCn1ccc(-c2ccncc2)n1,-3.08%,-20%
Cc1ccc(CN(Cc2cccnc2)C2CC(C)(C)NC(C)(C)C2)s1,3.32%,13.4%
Cc1cccc(N2CCN(CCNC(=O)C(C)n3cncn3)CC2)c1 (configuration not stated),2.75%,15.6%
COc1ccc(CN2CCn3c(CNS(C)(=O)=O)nnc3C2)cc1,1.39%,-6.04%
Cn1cc(C2COC3(CCN(C(=O)c4ccc(F)cc4)CC3)C2)cn1 (configuration not stated),0.474%,4.34%
Cc1cnn(C2CN(CC(=O)NCc3ccccn3)C2)c1,5%,21.1%
CC(C)c1nc(CN(C)C2CCN(CC(F)(F)F)C2)no1 (configuration not stated),8.54%,-4.21%
Cc1ccc(OCCC(=O)NC2CCc3nccn3C2)cc1 (configuration not stated),-1.56%,-18%
CC1CN(C(=O)CN(Cc2ccccc2Br)C2CC2)CCO1 (configuration not stated),2.59%,29.2%
Cc1cc(C)n(CC2CCCN2Cc2c(C)noc2C)n1 (configuration not stated),-2.12%,-12.7%
Cn1nccc1CNC(=O)Nc1cc(C(F)(F)F)c[nH]c1=O,0.5%,21%
COc1cccc(CCC2CCCN(C(=O)c3n[nH]c4c3CCC4)C2)c1 (configuration not stated),2.06%,-1.83%
Cn1cc(C2CC(=O)NC23CCN(CC2CC2)CC3)cn1 (configuration not stated),-4.05%,-21.4%
Cc1c[nH]cc1C(=O)N1CCN(CCc2cccs2)CC1,-4.34%,-33.2%
O=C(NCC1(CO)CC1)c1cccc2ccccc12,-3.45%,-0.178%
CC(=O)N1CCCn2nc(CNS(=O)(=O)c3cc(C)cs3)cc2C1,1.67%,5.82%
COCCCNC(=O)NCc1ccc(C)cc1,-3.8%,-59.7%
Cn1cc(NC(=O)N2CCC(CN3CCCC3)CC2)ccc1=O,-3.79%,-22.6%
O=c1cccnn1CC1CN(Cc2ccsc2)Cc2nccn2C1 (configuration not stated),7.43%,5.53%
CN(Cc1cccc(F)c1)C(=O)CN1CCCC1CCc1ccccc1 (configuration not stated),-1.52%,-33.4%

SMILES,Percent Effect [1],Percent Effect [2]
CCOc1ccnc(N2CCN(C(=O)c3cc(Cl)c[nH]3)CC2)n1,-2.48%,18.5%
Cc1cc(C)n(CCCNC(=O)[C@@H](C)NC(=O)OC(C)(C)C)n1,2.46%,12.1%
Cc1ccc2c(c1)CCC21CCN(C(=O)CO)CC1,5.32%,-38.4%
Cn1cc(Br)c(=O)c(NS(=O)(=O)c2cc(F)ccc2Cl)c1,-1.26%,16.3%
COc1ccc(CNC(=O)c2nn(C)c3c2CS(=O)(=O)CC3)cc1OC,-8.6%,-18.6%
Cc1ccc(NC(=O)Cn2cc(I)cn2)cc1,1.25%,-45.6%
O=C(COC[C@H]1CC[C@H]2[C@H](CCN2c2ncccn2)O1)N1CCCC1,-2.51%,-24.1%
CSCCC(=O)N1CCC(Oc2cc(C)ccc2F)(C(=O)O)CC1,-1.34%,-3.19%
O=C1CO[C@@H]2CN(CC3CCOCC3)C[C@H]2N1CC1CC1,14.8%,5.99%
O=C(NC1CC1)[C@H]1C[C@@H]2CCN(CCc3ccccc3)C[C@H]2O1,3.49%,-10.6%
COc1c(C2CCCN2Cc2cc(C)no2)c(C)nn1C (configuration not stated),3.61%,18.1%
CC(C)NC(=O)c1n[nH]c(-n2cnnc2)n1,-4.62%,-0.0919%
Cc1cc(C(=O)N2CC[C@@H]3CN(S(C)(=O)=O)CCO[C@@H]3C2)c(C)o1,2.19%,1.92%
Cc1cnn(CC(C)NCc2ccc(S(C)(=O)=O)cc2)c1 (configuration not stated),1.18%,-66.9%
Cc1occc1C(=O)N1CCC2(CC1)CC(c1cccnc1)C(=O)N2C (configuration not stated),-1.22%,-20.1%
COc1ccc(-c2noc(CN3CCc4cncnc4C3)n2)cc1,-0.389%,-15%
c1cnc(N2CCC3(CC2)CN(CC2CC2)c2ccccc23)nc1,3.62%,-25%
Cc1cnn(CC2CCCN2CC(=O)N(C)CCC#N)c1 (configuration not stated),-0.546%,-11.9%
Cc1cc(C)n(-c2cncc(NCCNC(=O)C(C)C)n2)n1,8.76%,2.01%
COC(=O)c1cccn1C1CCN(C(=O)c2cc(F)ccc2F)CC1,1.88%,19.6%
O=C1CC[C@H]2CN(Cc3ccc(Cl)s3)CC[C@H]2N1CCc1c[nH]cn1,0.912%,-115%
Cc1cnc(CNC(=O)NCc2cccnc2N(C)C)s1,-2.25%,-0.447%
CCc1nc(C2CCCN2C(=O)c2nc(C)n3ccccc23)no1 (configuration not stated),-1.96%,-2.42%
Cc1ccc(CN2CC[C@H]3OCC[C@@H](C(=O)NC4CC4)[C@@H]3C2)o1,4.6%,-6.37%
CC(C)C1CN(C(=O)c2ccc(C(N)=O)cc2)CCS1 (configuration not stated),9.66%,-45.2%
Cc1ccc(CC(=O)N2Cc3nccn3CC(Cn3cccn3)C2)cc1 (configuration not stated),0.0228%,-2.6%

SMILES,Percent Effect [1],Percent Effect [2]
Cc1cc(C2CCCN2CC(=O)N(CCC#N)c2ccccc2F)on1 (configuration not stated),3.09%,0.491%
CCN(CC)C(=O)c1ccn(COc2ccccc2)n1,-2.64%,4.36%
CCSCCC(=O)NS(=O)(=O)c1ccc2c(c1)OCCO2,-0.722%,-25.1%
Cc1ccc(CC(=O)N2CCOC(c3nc(C(C)(C)C)n[nH]3)C2)cn1 (configuration not stated),-0.39%,-0.658%
Cn1ccc(CN2CCC(NC(=O)Cc3ccccc3)CC2)cc1=O,-3.72%,8%
COc1ncc(C2CC(=O)NCc3nc4ccccn4c32)cn1 (configuration not stated),-1.4%,15%
CC(=O)N1CCCN(C(=O)c2ccn(-c3cccc(Cl)c3)n2)CC1,3%,5.49%
Nc1cc2c(nn1)CCN(C(=O)CC1CCCC1)C2,-1.69%,2.23%
COc1cccc(N2CCN(C(=O)[C@H](O)C3CCCCC3)CC2=O)c1,-3.25%,-7.11%
O=C(c1ccc(Cl)o1)N1CCCC(c2cc(C(F)(F)F)[nH]n2)C1 (configuration not stated),3.23%,38.7%
COc1ccc(CNC(=O)N(Cc2ccc(F)cc2F)C2CC2)cn1,-9.17%,-13%
CCOc1nnc(CN2CCOC(CNc3cccnn3)C2)s1 (configuration not stated),4.86%,-50.9%
COc1ccc(F)cc1C(C)NC(=O)Nc1nnc(C)s1 (configuration not stated),-0.889%,15.6%
CC(=O)Nc1nc(C(=O)NCc2ccc(N3CCCCCC3)nc2)cs1,6.56%,-131%
Cn1cccc1C(=O)N1CCCC2(CCN(CCN3CCCC3)C2=O)C1 (configuration not stated),-3.77%,-30.4%
O=C(Cn1c(=O)n(Cc2ccco2)c2ncccc21)NC1CCCCC1,-3.2%,-5.4%
c1cnc(OCc2nnc3n2CCN(CC2CC2)C3)nc1,1.75%,4.75%
CC1CCCN(CC(=O)N2CCC(c3ncc4c(n3)CCNC4)CC2)C1 (configuration not stated),-2.22%,-1.44%
COc1cccc(N2CCN(CC(O)c3ccc(C)cc3)CC2)c1 (configuration not stated),8.45%,10.4%
CC(=O)Nc1nc(C(=O)N2CCCC(n3nc(C)cc3C)C2)cs1 (configuration not stated),-0.815%,10.8%
CC(C)C(NC(=O)NCC1(CO)CC1)c1nnc2n1CCC2 (configuration not stated),-3.28%,19.7%
CC(C)c1nc(C2CCCN(Cc3nnc(C4CC4)o3)C2)no1 (configuration not stated),-2.16%,-7.91%
Cc1nc(-c2ccccc2)n(CC(=O)N(C(C)C)C(C)C)n1,4.15%,23.2%
COc1cc(CNC(=O)C2CC(=O)N(C(C)C)C2)ccn1 (configuration not stated),-1.66%,-62.3%
COC(=O)c1cccn1C1CCN(CC(=O)NC2CCCCC2)CC1,-1.64%,1.4%
Cc1cc(CN2CCC(CNC(=O)c3nccc4ccccc34)C2)[nH]n1 (configuration not stated),8.37%,-22.4%

SMILES,Percent Effect [1],Percent Effect [2]
CS(=O)(=O)NCC1CCCN(C(=O)c2cc3ccccc3o2)C1 (configuration not stated),3.19%,-22%
Cc1nc(CNCC2CCCN2c2cccnn2)no1 (configuration not stated),-2.08%,-15.8%
COCC(=O)N1CCC(c2cc(C(F)(F)F)n3ccnc3n2)CC1,-2.99%,-10.9%
CCN(CC)C(=O)c1ccn(COc2cc(C)cc(C)c2)n1,-7.43%,-39.1%
CCCc1cc(=O)[nH]c2nnc(SCC(=O)NCc3ccc(C)cc3)n12,-7.99%,2.17%
CC(CNC(=O)Nc1cn[nH]c1)N1CCc2ccccc2C1 (configuration not stated),-0.721%,21.5%
CCN(CCn1cccn1)Cc1nc(-c2cccs2)oc1C,-0.251%,7.38%
Cc1csc(N2CCN(Cc3ccccn3)CC2C)n1 (configuration not stated),6.41%,-0.687%
Cc1c(F)cccc1CN1CCn2nc(CNC(=O)N(C)C)cc2C1,0.386%,-49.9%
COc1ccc(-c2noc(CNC(C)Cn3cccn3)n2)c(OC)c1 (configuration not stated),-1.71%,-8.56%
O=c1c2cnc(N3CCCCC3)nc2ccn1-c1ccccc1,-0.697%,-17.9%
COCc1ccc(CNC(=O)C2=NN(c3ccccc3)C(=O)CN2)cc1,16.6%,-18.1%
CS(=O)(=O)N1CCC(C(=O)NC(Cc2ccsc2)c2ccccn2)CC1 (configuration not stated),-1.32%,14.7%
CC1CN(C)c2ccccc2CN1C(=O)CSc1ccncc1 (configuration not stated),6.09%,-6.66%
CCN1CCN(C(=O)CCc2c(C)noc2Cl)CC1,0.983%,28.8%
CCc1nnc(CN2CCCC(c3cc(C(F)(F)F)[nH]n3)C2)o1 (configuration not stated),1.01%,-4.16%
c1ncn(CC2CCCN(Cc3nc(C4CC4)no3)C2)n1 (configuration not stated),-2.51%,-1.62%
CC(C)c1noc(C(C)N2CCN(CCO)CC2)n1 (configuration not stated),13%,16.1%
O=C(c1ccc2c(c1)COC2)N1CCC(Nc2cccnn2)CC1,-1.3%,-8.52%
CCOc1ccccc1OC1CCN(C(=O)c2nc(=O)[nH][nH]2)CC1,-1.63%,-11.2%
CCCNC(=O)N1CCN(Cc2cc(C)no2)CC1,-0.393%,17.7%
CC(NC(=O)NCCCNS(C)(=O)=O)c1ccncc1 (configuration not stated),-3.27%,-2.62%
O=C1OCCN1CCc1nc(-c2cc3c4c(c2)CC(=O)N4CCC3)cs1,1.61%,9.08%
